Assay results: article PMC5540273 (PLoS ONE, 2017)

The molecules below were run on T1, GRK3. Settings: concentration: 1 μM, replicates: in singlicate; n = 1.
T1 construct: gene ADRBK2
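Also: KINOMEscan kinase panel screen.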

SMILES	%Inh
Cn1cc(-c2ccc3c(c2)CCN3C(=O)Cc2cccc(F)c2)c2c(N)ncnc21 [GSK2603358]	36%
CN(C)Cc1ccc(-c2ccc3c(Nc4ccc(Oc5ccccn5)cc4)ccnc3c2)o1 [GW567148]	0%
c1ccc(-c2n[nH]cc2Nc2ccnc3ccccc23)nc1 [GW694077]	33%
COc1ccc(CNC(=O)NC2CCN(c3ccnc(Nc4ccc(F)cc4)n3)CC2)cc1 [GSK1379788]	57%
COc1cc(Nc2nccc(-c3c(-c4cccc(NC(=O)c5c(F)cccc5F)c4)nn4ncccc34)n2)cc(OC)c1OC [GSK327238]	0%
CCCCc1nn2ncccc2c1-c1ccnc(Nc2ccc(N3CCN(C)CC3)cc2)n1 [GW684941]	62%
CC(C)c1nc(-c2cccc(NS(=O)(=O)c3c(F)cccc3F)c2F)c(-c2ccnc(Nc3ccc(N4CCOCC4)nc3)n2)s1 [GSK2008607]	0%
NCCCC(NC(=O)c1cc(Br)c(-c2ccnc3[nH]ccc23)s1)c1ccccc1.O=C(O)C(F)(F)F.O=C(O)C(F)(F)F (centres unmarked) [GSK1287544]	85%
CN(C)S(=O)(=O)c1cc(-c2ccc3nccc(-c4cccc(S(N)(=O)=O)c4)c3c2)cnc1N [GSK1669921]	0%

What follows are molecules tested on GRK4. Settings: concentration: 1 μM, replicates: in singlicate; n = 1.

SMILES	%Inh
Nc1ncc(-c2cccnc2)c2scc(-c3ccc4c(c3)CCN4C(=O)Cc3ccccc3)c12 [GSK683281]	22%
c1ccc(Oc2ccc(Nc3ccnc4cc(-c5ccc(CNCCN6CCOCC6)o5)ccc34)cc2)nc1 [GW567145]	0%
Cl.Cl.NCC(NCc1ccc(-c2ccnc3[nH]ccc23)s1)c1ccccc1 (centres unmarked) [GSK1321565]	82%
CCn1c(-c2nonc2N)nc2c(C#CC(C)(C)O)nc(OC[C@H](N)c3ccccc3)cc21 [GSK943949]	3%
O=C(Nc1cccc(-c2nn3ncccc3c2-c2ccnc(Nc3ccccc3)n2)c1)c1c(F)cccc1F [GSK198271]	1%
CCS(=O)(=O)c1ccc(OC)c(Nc2nccc(-c3c(-c4cccc(NC(=O)c5c(F)cccc5F)c4)nn4ncccc34)n2)c1 [GSK326180]	0%
C[C@@H](Oc1cc(-n2cnc3cc(-c4ccnc(NCCS(C)(=O)=O)c4)ccc32)sc1C(N)=O)c1ccccc1Cl [GSK907232]	82%
Oc1cc(Nc2ccnc3cc(I)ccc23)ccc1F [GW552771]	10%
Nc1ncc(-c2ccc3nccc(-c4ccncc4)c3c2)cc1S(=O)(=O)N1CCOCC1 [GSK1627798]	1%
Cl.Cl.NCC(C(=O)Nc1cc(Br)c(-c2ccnc3[nH]ccc23)s1)c1ccccc1 (centres unmarked) [GSK1269851]	86%
COc1ccc(Nc2nccc(N3CCC(NC(=O)Nc4cccc(OC)c4)C3)n2)cc1 (centres unmarked) [GSK1379742]	0%
Cc1cccc(NC(=O)Nc2ccc(Oc3ncnc4ccn(C)c34)cc2)c1	0%
O=C(Nc1ccccc1F)NC1CCN(c2ccnc(Nc3ccc(F)cc3)n2)CC1 [GSK1379800]	0%
COc1cccc(C2=C(Nc3ccc(Cl)c(C(=O)O)c3)C(=O)NC2=O)c1 [SB-390769]	14%
O=c1[nH]cc(-c2ccc(N3CCOCC3)cc2)c2sc(-c3cn[nH]c3)cc12 [GSK2276055]	0%
COc1ccc(Nc2nccc(NCCNC(=O)c3cc4ccccc4s3)n2)cc1 [GSK1379896]	0%
O=C(Nc1cccc(-c2nn3ccccc3c2-c2ccnc(Nc3cccc(C(F)(F)F)c3)n2)c1)c1c(F)cccc1F [GSK292658]	15%
COc1cccc(-c2ccc3c(NC(=O)C4CC4)n[nH]c3n2)c1 [SB-710903]	0%
Cc1cccc(Nc2nc(N[C@H]3CCNC3)ncc2C(N)=O)c1.Cl [GSK2197149]	78%
Fc1ccc(-c2ncn(C3CCNCC3)c2-c2ccnc(Oc3ccc(-c4ccccc4)cc3)n2)cc1 [SB-245391]	0%
O=C(NC1CCN(c2ccnc(Nc3ccc(F)cc3)n2)C1)c1cc2ccccc2s1 (centres unmarked) [GSK1379716]	0%
COc1cccc(C(=O)Nc2cccc(Oc3ccc4nc(NC(=O)C5CC5)cn4n3)c2)c1	0%
Cl.NC(=O)c1cccc(Nc2nccc(Nc3ccc(Oc4c(Cl)cccc4Cl)c(Cl)c3)n2)c1 [GW659009]	4%
